# Results filed as inconclusive are left out. A call without a number means that no potency is given here. The source made the active and inactive calls. Calls come from the whole dose curve.
# Biological target: Acetylcholinesterase (Homo sapiens) (UniProt P22303)
# Assay: Acetylcholinesterase (AChE) small molecule antagonists: fluorescence cell-based qHTS assay (AID 1347398); note: nearly all actives have a fitted effect of over 50% in size
# Settings: SH-SY5Y cells; Potency: AChE activity; outcome: AChE activity; series mostly up to 115 µM
# Method in brief: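 Using neuroblastoma SH-SY5Y cells as the enzyme source, test chemicals are preincubated 30 min at 37 C; AChE-driven acetylthiocholine cleavage is then quantified by thiocholine-dependent Thiolite Green fluorescence after 40 min at room temperature.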
# Acetylcholinesterase (Homo sapiens), sequence (P22303 whole entry, looked up): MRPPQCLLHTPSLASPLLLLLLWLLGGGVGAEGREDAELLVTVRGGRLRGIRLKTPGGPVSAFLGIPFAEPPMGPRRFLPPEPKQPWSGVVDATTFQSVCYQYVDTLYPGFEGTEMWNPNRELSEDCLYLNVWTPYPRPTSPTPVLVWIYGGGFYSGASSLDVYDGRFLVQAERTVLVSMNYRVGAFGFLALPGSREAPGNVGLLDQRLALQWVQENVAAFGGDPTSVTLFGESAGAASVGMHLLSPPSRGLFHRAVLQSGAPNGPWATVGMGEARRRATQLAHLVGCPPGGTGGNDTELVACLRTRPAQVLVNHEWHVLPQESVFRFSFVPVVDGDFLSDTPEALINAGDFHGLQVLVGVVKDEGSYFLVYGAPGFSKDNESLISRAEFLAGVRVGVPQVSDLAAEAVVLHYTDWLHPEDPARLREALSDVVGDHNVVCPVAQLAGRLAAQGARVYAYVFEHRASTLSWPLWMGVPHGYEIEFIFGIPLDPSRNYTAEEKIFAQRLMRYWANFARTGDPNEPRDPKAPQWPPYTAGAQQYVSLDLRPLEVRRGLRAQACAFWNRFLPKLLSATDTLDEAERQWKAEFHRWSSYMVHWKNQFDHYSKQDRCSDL
row,SMILES,Potency
1,CCC1CCCCC1,inactive
2,CCOC(=O)/C=C(C)/C=C/C=C(C)/C=C/c1c(C)cc(OC)c(C)c1C,inactive
3,Cc1occc1C(=O)Nc1ccc(C(=O)N2CCC(F)(F)/C(=C\C(=O)N3CCC(N4CCCCC4)CC3)c3ccccc32)cc1,inactive
4,CCOC(=O)CCc1ccccc1,inactive
5,O=C1c2ccccc2-c2ccccc21,inactive
6,CN1CCCC1,inactive
7,COc1ccc2c(c1)c1c3n2CCN(C)C3=NCC1,inactive
8,Cc1ccc(NC(N)=O)cc1,inactive
9,CCOC(=O)[C@H](CCc1ccccc1)N[C@@H](C)C(=O)N1[C@H](C(=O)O)C[C@@H]2CCC[C@@H]21,inactive
10,Cc1ccc2ccc3cccc4ccc1c2c34,inactive
11,c1ccc(-c2nc3ccccc3[nH]2)cc1,inactive
12,CC(C)C1CCC(O)CC1 (configuration not stated),inactive
13,CC(C)(C)c1ccc(OC(=O)c2ccccc2O)cc1,inactive
14,Cc1nc(-c2ccc3c(c2)CCN(CCC2CCC(NC(=O)/C=C/c4ccc(F)cc4)CC2)CC3)no1 (configuration not stated),inactive
15,C=Cc1ccc(S(=O)(=O)O)cc1,inactive
16,CC(=O)NC(Cc1ccccc1)C(=O)O (configuration not stated),inactive
17,CC(C)=CCC/C(C)=C\C#N,inactive
18,CCCCCCCCC(C)=O,inactive
19,CC(C)COC(=O)c1ccc(O)cc1,inactive
20,C[C@H](CCC(=O)NCC(=O)O)[C@H]1CC[C@H]2[C@@H]3[C@H](O)C[C@@H]4C[C@H](O)CC[C@]4(C)[C@H]3C[C@H](O)[C@]12C,inactive
21,C/C=C(\C)C(=O)OCC/C=C\CC,inactive
22,CCN(CC)c1ccc(C(=C2C=CC(=[N+](CC)CC)C=C2)c2cc(S(=O)(=O)O)ccc2S(=O)(=O)[O-])cc1,inactive

# From PubChem BioAssay (Tox21)
